High-throughput results from PubChem.
Pf growth 48h: P. falciparum growth inhibition at 48 hours (one generation); P. falciparum luciferase growth in erythrocytes, 48 h; actives 5.9% (n = 310,000); Potency, µM (titrated, usually from 28.7 µM), without a hit: at the highest dose activity change, negative = inhibition, most hits filed as inhibitors; further: on the % scale 0 is the no-effect control and ±100 the full control effect
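Cell-based growth assay: transgenic P. falciparum expressing firefly luciferase, cultured in red cells within RPMI 1640 containing 0.5% w/v Albumax, 24 mM bicarbonate and gentamycin. A drop in luciferase activity indicates inhibition.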
SARS PLpro yeast: SARS-CoV PLP inhibition in yeast; S. cerevisiae expressing SARS-CoV PLpro, growth rescue; actives 0.19% (n = 330,000); Potency, µM (top dose mostly 32.9 µM), without a hit: at the top dose activity, positive = growth rescue, usual class: activators; calls by dose curve; further: 0% is about no effect; nearly all actives have a fitted effect of over 55% in size
AMA1 RON2 block: inhibitors of Plasmodium falciparum AMA1-RON2 interaction | actives 0.2% (n = 360,000) | AlphaScreen AMA1-biotinylated RON2 peptide binding | Potency, µM (highest dose often 58.2 µM), for the others: at the highest dose activity change, negative = inhibition, usual class: inhibitors;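 further: 0% = vehicle wells and -100% = peptide control; nearly all actives have a fitted effect of over 45% in size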
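AMA1 (3D7) with his tag at 25 nM final met compounds first, then biotinylated RON2 peptide at 25 nM; detection used donor plus acceptor beads, 10 µg/mL apiece, read by AlphaScreen after 30 min at room temperature.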
Pf growth 96h: inhibits malaria parasite growth, 96 h. P. falciparum luciferase reporter growth, 96 h. Potency, µM (top dose mostly 28.7 µM), for inactives: at the top dose activity change, negative = inhibition, usual class: inhibitors. actives 6.9% (n = 320,000); further: on the % scale 0 is the no-effect control and ±100 the full control effect
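Cell-based qHTS: luciferase-tagged P. falciparum in erythrocytes (2% hematocrit, 0.05% parasitemia final) incubated with compounds for 96 hours, 37 C, 5% CO2; luciferase detection reagent then added and luminescence measured.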
* marks the source's active call; other numbers are inactive results; u = inconclusive; x = not tested or not shown; [ ] = another dose, or the depositor's remark. In the library only some 9.4% were active in any assay of this set; here they are far more common. Unless noted, the call rests on the fitted dose curve; in most records, active means well fitted curve in the direction sought with a large enough effect; inconclusive means small, poorly fitted or top-dose-only effect, or another doubt; inactive means no such curve, though single readings can be large; an effect the other way counts as inactive or inconclusive. Potency means the concentration at half of the fitted maximal effect.

SMILES	Pf growth 48h	SARS PLpro yeast	AMA1 RON2 block	Pf growth 96h
CCc1ccc(OCCCC(=O)Nc2nnc(C3CCCO3)s2)cc1 (configuration not stated)	39%	-1%	-7%	12µM*
CCCc1cc(-c2[nH]ncc2-c2ccc3c(c2)OCCCO3)c(O)cc1OC	3.7µM*	-47%	x	x
N#CC1=C(N)C2=C(N3CCCCC3)CCCC2C1(C#N)C#N (configuration not stated)	5%	2%	-5%	12µM*
CCCC(c1nnnn1CC1CCCO1)N1CCN(c2nc3ccccc3s2)CC1 (configuration not stated)	12µM*	7%	-5%	-2%
O=C(COc1ccc(Cl)cc1Cl)Nc1ccc(Cl)cn1	x	-4%	-1%	u
CN1OC[C@@H]2CN[C@H](c3cccc(N4CCOCC4)c3)C[C@@H]21	x	x	14%	x
CCCCN(C)CCCNC(=O)C1(O)c2ccccc2NC(=O)N1c1ccc(Cl)cc1 (configuration not stated)	3%[0.00184 µM]	1%	-10%	4.1µM*
CCOC(=O)c1c(C)[nH]c(C(=O)OCc2ccc(F)cc2)c1C	182%	16%	-4%	158%
C=CCn1c(O)c(N=Nc2c(C)n(C)n(-c3ccccc3)c2=O)c(=O)[nH]c1=S	-22%	8%	33%	6.6µM*
O=C(NC1CC2CCCC(C1)N2CC(=O)N1CCCc2ccccc21)C1CCCCC1 (configuration not stated)	-9%	23%	-7%	15µM*
CCOc1ccc2nc(NC(NC(=O)CC)(C(=O)OC)C(F)(F)F)sc2c1 (configuration not stated)	-19%	6%	-13%	-6%
CCc1ccc(C(C(=O)NC2CCCCC2)N(C(=O)c2ccccn2)c2cccnc2)cc1 (configuration not stated)	-7%	-2%	x	-26%
CCCN1CCN(CCCNC(=O)c2cc3c(=O)n(C)c4ccccc4c3n2C)CC1	x	-2%	9%	3%
O=C(NC1CCCCC1)c1ccc(-c2ccccc2[N+](=O)[O-])o1	156%	-10%	-4%	-26%
Nc1c(S(=O)(=O)c2ccccc2)c2nc3ccccc3nc2n1CCN1CCOCC1	u	26%	9%	u
CCOCCCNC(=S)N1CCN(c2nc(-c3ccc(F)cc3)cs2)CC1	9.3µM*	1%	-9%	u
C=CCN(CC=C)S(=O)(=O)c1ccc(C(=O)Nc2nnc(CSC)o2)cc1	12µM*	1%	50%	u
Cc1cc(NC(=O)Cn2nnc3sc4c(c3c2=O)CCC(C(C)(C)C)C4)no1 (configuration not stated)	10µM*	-17%	-2%	4%
COc1ccccc1-c1nnc(SC(C(=O)c2c[nH]c3ccccc23)c2ccccc2)n1C (configuration not stated)	u	2%	-4%	u
O=C1Nc2cc(C(=O)N3CCOCC3)ccc2S/C1=C\c1ccccc1	u	16%	6%	54%
Cn1c(=O)c2c(nc(N/N=C/c3cccs3)n2Cc2ccccc2)n(C)c1=O	u	34%	43%	10µM*
Cc1cc(F)ccc1S(=O)(=O)N1CCCOC1CNC(=O)C(=O)NCc1ccco1 (configuration not stated)	-14%	-2%	-4%	u
CC(C(=O)O)c1ccc2c(c1)Cc1cccnc1O2 (configuration not stated)	-7%	x	x	1.5µM*
NC(=O)c1ccsc1NC(=O)CSc1ccccc1F	98%	17%	-3%	9.3µM*
Cc1ccc(C(=O)COC(=O)Cc2ccccc2)cc1	10%	-6%	32%	-31%
SMILES	Pf growth 48h	SARS PLpro yeast	AMA1 RON2 block	Pf growth 96h
CN(C)S(=O)(=O)c1ccc(C(=O)N2CCN=C2SCc2cccnc2)cc1	x	20µM*	0%	u
O=C(c1ccc(N2CCN(C(=O)c3ccc(F)cc3F)CC2)cc1)c1cccc(F)c1	u	-1%	-1%	10µM*
COc1ccc(NC(=O)CC2C(=O)N(CCc3ccccc3)C(=S)N2Cc2cccnc2)cc1 (configuration not stated)	12µM*	-26%	-12%	13µM*
CCOC(=O)C(CC(=O)O)N1CCCCC1 (configuration not stated)	9%	1%	5%	u
Cc1cc(C)c(NS(=O)(=O)c2ccc(NC(=O)c3cccs3)cc2)c(C)c1	-10%	-1%	13%	-17%
CCCCN(C(=O)c1cc(S(=O)(=O)N2CCOCC2)ccc1F)c1c(N)n(CCCC)c(=O)[nH]c1=O	x	x	-2%[11.6 µM]	x
CCCCn1c(=N)n(CC(O)COc2ccc(C)cc2)c2ccccc21 (configuration not stated)	2.3µM*	2%	12%	x
CC1(C)CC(=O)C2=C(C1)OC(N)=C(C#N)C2c1ccccc1OC(=O)N1CCOCC1 (configuration not stated)	-10%	3%	-5%	5.9µM*
